Reference: the supplement of paper PMC10849652
Targets with a hit are over-represented here; the source holds about 7,900 in all. About 0.6% of all pairs of compound and target were hits.

Experiments:
Assay in all cases: log2 fold change, soluble protein after heating vs DMSO (PISA); higher = thermal stabilisation; K562 cells, 10 uM, 30 min; active = over 0.2 and 3.5 SD of the protein, either way, in both replicates (recomputed)
[1] = compound: CC[C@@H]1C(=O)N(C)c2cnc(Nc3ccc(C(=O)NC4CCN(C)CC4)cc3OC)nc2N1C1CCCC1
Procedure, shortened: (§1)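 K562 cells at 2×10^6 cells/mL were given 10 μM compound for 30 min. Aliquots then went through 3 min of heating across 48°C-58°C, were pooled, and were extracted in PBS with 0.5% NP-40 at 4°C, and the supernatant after 21,000xg for 90 min was quantified by TMTpro 16plex LC-MS/MS with channel sums equalised. Thermal stability relative to control samples, from duplicates, is given as log2 fold change.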

[2] = compound: CC[C@@H]1C(=O)N(C)c2cnc(Nc3ccc(C(=O)N[C@H]4CC[C@H](N5CCN(CC6CC6)CC5)CC4)cc3OC)nc2N1C(C)C [volasertib]
Procedure, shortened: as §1

[3] = compound: CC[C@H](C)N1C=C(C2=C(C=C(C=C21)C3=CN=C(C=C3)N4CCNCC4)C(=O)NCC5=C(C=C(NC5=O)C)C)C
Procedure, shortened: as §1

[4] = compound: CC[C@H](C)[C@@H](C(=O)N[C@@H]([C@@H](C)O)C(=O)N[C@@H](CC(C)C)C(=O)[C@]1(CO1)C)NC(=O)[C@H]([C@@H](C)CC)N(C)C(=O)C [epoxomicin]
Procedure, shortened: as §1

[5] = compound: CCn1c(C(=O)N(C2CC2)C2CC2)cc2c3c(ncn3C)c(Nc3cc(C)n(C)n3)nc21
Procedure, shortened: as §1

[6] = compound: CCn1cc(-c2ccnc3[nH]c(-c4cccc(CN(C)C)c4)cc23)c(-c2ccc(NC(=O)N(C)C)cc2)n1
Procedure, shortened: as §1

[7] = compound: CN(C)CC(=O)Nc1ccc2[nH]c(=O)c3ccccc3c2c1
Procedure, shortened: as §1

[8] = compound: CN(CCOC1=CC=C(C=C1)C[C@H]2C(=O)NC(=O)S2)C3=CC=CC=N3 (racemic) [rosiglitazone]
Procedure, shortened: as §1

[9] = compound: CN1C2=C(C3=C1C(=O)N(N=C3)CC4=CC(=CC=C4)N)SC(=C2)S(=O)C
Procedure, shortened: as §1

[10] = compound: CN1CCC(CNc2ccc3ncc(-c4cccc(OC(F)(F)F)c4)n3n2)CC1
Procedure, shortened: as §1

Measured: log2 fold change

SKP1 (UniProt P63208)
inactive: [1] -0.012 | [2] -0.02 | [3] -0.027 | [4] 0.034 | [5] 0.035 | [6] -0.035 | [7] -0.019 | [8] -0.02 | [9] -0.126 | [10] 0.244

RSL1D1 (UniProt O76021)
inactive: [1] 0.301 | [2] 0.399 | [3] 0.012 | [4] -0.517 | [5] -0.065 | [6] 0.155 | [7] -0.214 | [8] -0.299 | [9] 0.374 | [10] 0.591

RABGAP1L isoform 3 (UniProt Q5R372)
inactive: [1] -0.046 | [2] -0.107 | [3] 0.053 | [4] 0.08 | [5] -0.028 | [6] -0.034 | [7] -0.011 | [8] -0.026 | [9] 0.02 | [10] 0.025

RHOA (UniProt P61586)
inactive: [1] -0.098 | [2] 0.134 | [3] 0.065 | [4] 0.049 | [5] 0.024 | [6] 0.071 | [7] -0.025 | [8] -0.057 | [9] -0.037 | [10] 0.01

RUNX1 isoform 8 (UniProt Q01196)
inactive: [1] -0.331 | [3] 0.086 | [4] -0.206 | [5] 0.035 | [6] -0.089 | [7] 0.06 | [8] 0.032 | [9] -0.027 | [10] -0.102
active: [2] -0.434

RAC1 (UniProt P63000)
active: [10] 0.35
inactive: [1] -0.024 | [2] 0.03 | [3] 0.026 | [4] 0.019 | [5] 0.019 | [6] 0.044 | [7] 0.05 | [8] 0.069 | [9] -0.067

RHEB (UniProt Q15382)
UniProt Q15382, sequence (Q15382 whole entry, looked up): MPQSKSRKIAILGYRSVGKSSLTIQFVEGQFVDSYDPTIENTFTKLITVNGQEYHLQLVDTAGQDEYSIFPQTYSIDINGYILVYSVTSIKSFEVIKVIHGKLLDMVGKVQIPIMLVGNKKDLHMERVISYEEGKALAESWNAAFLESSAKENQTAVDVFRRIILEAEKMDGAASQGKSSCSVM
inactive: [1] 0.038 | [2] 0.013 | [3] -0.014 | [4] 0.002 | [5] 0.022 | [6] 0.02 | [7] 0.016 | [8] 0.026 | [9] -0.068 | [10] -0.003

RBM27 (UniProt Q9P2N5)
active: [2] -0.296
inactive: [1] -0.141 | [3] 0.014 | [4] 0.014 | [5] -0.11 | [6] 0.001 | [7] 0.027 | [8] 0.055 | [9] -0.013 | [10] -0.068

RBM39 (UniProt Q14498)
UniProt Q14498, sequence (Q14498 whole entry, looked up): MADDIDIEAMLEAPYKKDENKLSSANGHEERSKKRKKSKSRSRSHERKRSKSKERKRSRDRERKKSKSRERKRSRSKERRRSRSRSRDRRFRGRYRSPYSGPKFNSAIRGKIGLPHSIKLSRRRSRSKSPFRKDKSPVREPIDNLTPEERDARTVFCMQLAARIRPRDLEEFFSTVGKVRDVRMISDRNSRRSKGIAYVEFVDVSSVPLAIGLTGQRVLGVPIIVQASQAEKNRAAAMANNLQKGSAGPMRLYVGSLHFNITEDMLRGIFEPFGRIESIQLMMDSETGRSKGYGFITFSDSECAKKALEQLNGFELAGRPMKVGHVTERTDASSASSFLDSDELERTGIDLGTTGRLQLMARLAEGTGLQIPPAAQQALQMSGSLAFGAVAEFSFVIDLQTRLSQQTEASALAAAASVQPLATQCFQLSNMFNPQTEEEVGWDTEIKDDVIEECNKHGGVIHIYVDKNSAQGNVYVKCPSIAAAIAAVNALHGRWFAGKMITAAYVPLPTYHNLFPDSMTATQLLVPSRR
inactive: [1] -0.183 | [3] 0.038 | [4] -0.027 | [5] -0.057 | [6] 0.079 | [7] 0.013 | [8] 0.025 | [9] 0.071 | [10] -0.045
active: [2] -0.487

RAB5C isoform 2 (UniProt P51148)
UniProt P51148, sequence (P51148 whole entry, looked up): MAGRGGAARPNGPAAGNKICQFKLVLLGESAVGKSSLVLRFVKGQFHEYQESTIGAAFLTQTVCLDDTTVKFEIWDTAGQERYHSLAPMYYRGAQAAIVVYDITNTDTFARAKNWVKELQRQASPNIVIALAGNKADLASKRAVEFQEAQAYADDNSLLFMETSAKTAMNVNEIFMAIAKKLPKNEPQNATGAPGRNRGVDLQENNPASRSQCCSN
inactive: [1] 0.004 | [2] 0.045 | [3] -0.024 | [4] 0 | [5] 0.029 | [6] -0.002 | [7] 0 | [8] -0.011 | [9] -0.032 | [10] 0.018

RAD50 isoform 2 (UniProt Q92878)
inactive: [1] -0.069 | [3] 0.041 | [4] 0.041 | [5] -0.012 | [6] -0.001 | [7] 0.025 | [8] 0.031 | [9] -0.03 | [10] -0.074
active: [2] -0.228

RNF220 (UniProt Q5VTB9)
inactive: [1] -0.047 | [2] -0.114 | [3] 0.085 | [4] -0.021 | [5] -0.045 | [6] -0.043 | [7] -0.03 | [8] 0.002 | [9] -0.045 | [10] 0.003

RSRC1 (UniProt Q96IZ7)
UniProt Q96IZ7, sequence (Q96IZ7 whole entry, looked up): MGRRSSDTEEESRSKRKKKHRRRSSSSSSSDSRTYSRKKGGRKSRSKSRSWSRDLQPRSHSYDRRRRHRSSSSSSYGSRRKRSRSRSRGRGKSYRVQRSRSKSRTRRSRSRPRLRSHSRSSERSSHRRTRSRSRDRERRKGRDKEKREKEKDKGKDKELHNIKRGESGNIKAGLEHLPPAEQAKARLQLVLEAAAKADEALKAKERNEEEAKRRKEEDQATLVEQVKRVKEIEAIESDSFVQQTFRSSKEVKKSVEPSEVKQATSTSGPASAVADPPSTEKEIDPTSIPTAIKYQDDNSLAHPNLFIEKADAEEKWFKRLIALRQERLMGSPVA
inactive: [1] 0.01 | [2] 0.056 | [3] -0.041 | [4] 0.083 | [5] 0.022 | [6] -0.021 | [7] -0.005 | [8] 0.002 | [9] -0.01 | [10] -0.062

RNF14 (UniProt Q9UBS8)
UniProt Q9UBS8, sequence (Q9UBS8 whole entry, looked up): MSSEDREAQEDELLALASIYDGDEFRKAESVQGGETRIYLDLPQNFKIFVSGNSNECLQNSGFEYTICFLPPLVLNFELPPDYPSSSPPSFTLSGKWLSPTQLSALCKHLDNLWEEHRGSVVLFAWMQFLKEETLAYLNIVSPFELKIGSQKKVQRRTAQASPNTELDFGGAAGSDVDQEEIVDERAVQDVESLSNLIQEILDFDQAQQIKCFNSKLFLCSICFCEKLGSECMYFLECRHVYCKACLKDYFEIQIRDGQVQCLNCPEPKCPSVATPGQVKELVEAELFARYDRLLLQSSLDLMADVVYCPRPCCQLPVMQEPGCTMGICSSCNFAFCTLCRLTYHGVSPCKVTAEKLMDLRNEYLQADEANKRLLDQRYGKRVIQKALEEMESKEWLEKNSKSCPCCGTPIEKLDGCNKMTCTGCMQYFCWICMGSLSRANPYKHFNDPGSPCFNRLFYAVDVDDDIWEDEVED
active: [2] -0.288
inactive: [1] -0.054 | [3] 0.037 | [4] -0.075 | [5] 0.002 | [6] -0.032 | [7] -0.019 | [8] 0.032 | [9] -0.049 | [10] -0.025

SH2D1B (UniProt O14796)
inactive: [1] -0.068 | [2] -0.029 | [3] 0.095 | [4] 0.168 | [5] 0.092 | [6] -0.068 | [7] -0.025 | [9] 0.235 | [10] -0.174

RTN4IP1 (UniProt Q8WWV3)
UniProt Q8WWV3, sequence (Q8WWV3 whole entry, looked up): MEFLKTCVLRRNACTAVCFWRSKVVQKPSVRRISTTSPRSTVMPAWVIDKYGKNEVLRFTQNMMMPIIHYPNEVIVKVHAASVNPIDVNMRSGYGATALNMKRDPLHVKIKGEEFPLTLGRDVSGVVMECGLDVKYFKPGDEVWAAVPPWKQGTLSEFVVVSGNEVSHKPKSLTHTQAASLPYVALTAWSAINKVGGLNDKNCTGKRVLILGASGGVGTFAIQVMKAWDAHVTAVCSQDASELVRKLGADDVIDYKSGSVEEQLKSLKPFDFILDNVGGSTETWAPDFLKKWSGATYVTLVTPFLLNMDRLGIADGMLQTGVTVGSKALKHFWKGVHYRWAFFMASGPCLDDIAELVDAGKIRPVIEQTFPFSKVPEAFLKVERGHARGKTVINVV
active: [8] 0.965
inactive: [1] -0.118 | [2] -0.196 | [3] -0.059 | [4] -0.02 | [5] 0.009 | [6] -0.079 | [7] -0.003 | [9] -0.219 | [10] -0.12

RELA (UniProt Q04206)
UniProt Q04206, sequence (Q04206 whole entry, looked up): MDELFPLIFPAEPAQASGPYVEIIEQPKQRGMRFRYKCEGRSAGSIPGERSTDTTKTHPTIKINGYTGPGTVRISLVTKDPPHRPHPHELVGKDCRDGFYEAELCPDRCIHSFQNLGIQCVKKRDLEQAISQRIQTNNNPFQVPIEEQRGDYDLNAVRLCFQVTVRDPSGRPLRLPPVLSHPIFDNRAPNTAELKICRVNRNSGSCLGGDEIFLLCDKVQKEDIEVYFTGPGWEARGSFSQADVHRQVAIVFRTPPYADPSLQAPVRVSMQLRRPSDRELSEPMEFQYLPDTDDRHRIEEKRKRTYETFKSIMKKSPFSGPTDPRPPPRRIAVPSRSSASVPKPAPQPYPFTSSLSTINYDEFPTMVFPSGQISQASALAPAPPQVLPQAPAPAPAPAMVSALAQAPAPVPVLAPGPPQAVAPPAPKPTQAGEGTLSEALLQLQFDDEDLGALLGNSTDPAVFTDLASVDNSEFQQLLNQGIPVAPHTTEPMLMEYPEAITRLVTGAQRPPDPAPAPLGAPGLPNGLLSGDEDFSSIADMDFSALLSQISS
inactive: [1] -0.063 | [3] 0.013 | [4] 0.025 | [5] 0.027 | [6] -0.043 | [7] -0.019 | [8] 0.039 | [9] -0.009 | [10] -0.011
active: [2] -0.263

ROMO1 (UniProt P60602)
inactive: [1] 0.033 | [2] 0.01 | [3] -0.06 | [4] -0.178 | [5] 0.024 | [6] -0.023 | [8] -0.023 | [9] 0.125 | [10] 0.049

RSPRY1 (UniProt Q96DX4)
inactive: [1] 0.082 | [2] -0.001 | [3] -0.019 | [4] 0.034 | [5] 0.006 | [6] -0.034 | [7] -0.014 | [8] 0.011 | [9] -0.176
active: [10] 0.219

RDH11 (UniProt Q8TC12)
inactive: [1] -0.213 | [3] 0.015 | [4] 0.045 | [5] -0.024 | [6] -0.072 | [7] 0.037 | [8] -0.041 | [9] 0.027
active: [2] -0.543 | [10] -0.466

SETD3 (UniProt Q86TU7)
UniProt Q86TU7, sequence (Q86TU7 whole entry, looked up): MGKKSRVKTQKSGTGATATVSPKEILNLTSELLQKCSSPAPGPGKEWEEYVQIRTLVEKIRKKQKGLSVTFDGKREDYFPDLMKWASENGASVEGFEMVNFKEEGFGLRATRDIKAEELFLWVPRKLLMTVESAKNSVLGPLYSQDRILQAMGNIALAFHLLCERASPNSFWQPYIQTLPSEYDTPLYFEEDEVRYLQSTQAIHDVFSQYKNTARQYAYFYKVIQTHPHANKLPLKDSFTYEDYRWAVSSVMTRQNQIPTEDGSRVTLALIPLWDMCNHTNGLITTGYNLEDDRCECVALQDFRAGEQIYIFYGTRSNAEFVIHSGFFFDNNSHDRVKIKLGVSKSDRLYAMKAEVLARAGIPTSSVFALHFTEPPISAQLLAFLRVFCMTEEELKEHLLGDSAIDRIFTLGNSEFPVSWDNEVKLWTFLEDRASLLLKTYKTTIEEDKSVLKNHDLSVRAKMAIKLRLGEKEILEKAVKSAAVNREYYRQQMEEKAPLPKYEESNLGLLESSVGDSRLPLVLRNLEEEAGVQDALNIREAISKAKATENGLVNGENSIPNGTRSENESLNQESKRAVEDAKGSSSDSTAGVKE
inactive: [1] -0.017 | [2] -0.018 | [3] 0.055 | [4] -0.024 | [5] -0.004 | [6] -0.002 | [7] -0.02 | [8] 0.015 | [9] -0.056 | [10] 0.06

RRAS2 isoform 4 (UniProt P62070)
active: [10] 0.207
inactive: [1] 0.061 | [2] 0.124 | [3] -0.048 | [4] 0.063 | [5] 0.004 | [6] 0.014 | [7] -0.013 | [8] 0.019 | [9] -0.064

SFXN5 (UniProt Q8TD22)
inactive: [1] 0.048 | [2] -0.034 | [3] 0.022 | [4] -0.009 | [5] -0.012 | [6] -0.039 | [7] 0.006 | [8] 0.007 | [9] -0.209 | [10] 0.063

RAB3D (UniProt O95716)
inactive: [1] 0.039 | [2] 0.025 | [3] 0.097 | [5] 0.067 | [6] 0.041 | [7] -0.098 | [8] -0.013 | [9] 0.103 | [10] 0.129

SDHC (UniProt Q99643)
UniProt Q99643, sequence (Q99643 whole entry, looked up): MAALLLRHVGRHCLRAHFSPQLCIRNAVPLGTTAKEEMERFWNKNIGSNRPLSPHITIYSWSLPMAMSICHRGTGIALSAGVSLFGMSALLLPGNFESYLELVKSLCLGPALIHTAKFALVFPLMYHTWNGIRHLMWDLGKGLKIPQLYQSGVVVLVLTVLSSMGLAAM
inactive: [1] 0.042 | [2] 0.036 | [3] -0.1 | [4] 0.205 | [5] 0.018 | [6] 0 | [7] 0.264 | [8] 0.064 | [9] -0.068 | [10] 0.023

SCCPDH (UniProt Q8NBX0)
inactive: [1] 0.083 | [2] 0.158 | [3] -0.06 | [4] -0.024 | [5] 0.008 | [6] -0.07 | [7] 0.039 | [8] 0.022 | [9] -0.194 | [10] 0.216

RPS19 (UniProt P39019)
inactive: [1] 0.147 | [2] 0.319 | [3] 0.008 | [4] -0.115 | [5] 0.041 | [6] 0.091 | [7] -0.073 | [8] -0.063 | [9] 0.147 | [10] 0.121

SCAMP2 (UniProt H3BUB6)
inactive: [1] -0.015 | [2] -0.006 | [3] -0.092 | [4] -0.157 | [5] -0.058 | [7] -0.201 | [8] -0.034 | [9] 0.064

RARS (UniProt P54136)
UniProt P54136, sequence (P54136 whole entry, looked up): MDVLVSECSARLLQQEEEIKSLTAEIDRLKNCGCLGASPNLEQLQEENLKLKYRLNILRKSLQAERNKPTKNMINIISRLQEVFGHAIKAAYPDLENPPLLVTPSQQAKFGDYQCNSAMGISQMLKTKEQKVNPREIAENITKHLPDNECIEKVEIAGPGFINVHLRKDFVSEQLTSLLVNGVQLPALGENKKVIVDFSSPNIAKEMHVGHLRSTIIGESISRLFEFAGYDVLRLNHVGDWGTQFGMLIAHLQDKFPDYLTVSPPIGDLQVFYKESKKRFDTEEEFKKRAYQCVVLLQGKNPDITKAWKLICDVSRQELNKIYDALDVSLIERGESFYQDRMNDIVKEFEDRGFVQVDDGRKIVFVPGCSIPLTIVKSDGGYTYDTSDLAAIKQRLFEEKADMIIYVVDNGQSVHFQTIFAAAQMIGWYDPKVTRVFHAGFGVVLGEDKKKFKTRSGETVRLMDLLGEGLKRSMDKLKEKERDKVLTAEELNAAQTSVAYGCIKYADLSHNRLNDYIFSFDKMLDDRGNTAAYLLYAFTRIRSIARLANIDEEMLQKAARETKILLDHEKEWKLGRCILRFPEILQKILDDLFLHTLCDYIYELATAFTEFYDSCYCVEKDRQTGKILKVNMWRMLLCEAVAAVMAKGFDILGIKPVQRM
inactive: [1] 0.059 | [2] -0.172 | [3] 0.072 | [4] -0.085 | [5] -0.099 | [6] 0.107 | [7] 0.013 | [8] 0.034 | [9] 0.26 | [10] -0.111
